A selection: hits, their analogues and other compounds. The true share with any hit is near 32%.
CYP2C9 inh: inhibitors of human CYP2C9. inhibition, % at 5 µM. P11712. actives 20% (n = 96,000). CYP2C9 Supersomes, luciferin-H conversion, luminescence. AID 777;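 active means blocking of liver enzyme CYP2C9 beyond about 50% at 5 µM, limit read from the data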
Target sequence (P11712 whole entry, looked up): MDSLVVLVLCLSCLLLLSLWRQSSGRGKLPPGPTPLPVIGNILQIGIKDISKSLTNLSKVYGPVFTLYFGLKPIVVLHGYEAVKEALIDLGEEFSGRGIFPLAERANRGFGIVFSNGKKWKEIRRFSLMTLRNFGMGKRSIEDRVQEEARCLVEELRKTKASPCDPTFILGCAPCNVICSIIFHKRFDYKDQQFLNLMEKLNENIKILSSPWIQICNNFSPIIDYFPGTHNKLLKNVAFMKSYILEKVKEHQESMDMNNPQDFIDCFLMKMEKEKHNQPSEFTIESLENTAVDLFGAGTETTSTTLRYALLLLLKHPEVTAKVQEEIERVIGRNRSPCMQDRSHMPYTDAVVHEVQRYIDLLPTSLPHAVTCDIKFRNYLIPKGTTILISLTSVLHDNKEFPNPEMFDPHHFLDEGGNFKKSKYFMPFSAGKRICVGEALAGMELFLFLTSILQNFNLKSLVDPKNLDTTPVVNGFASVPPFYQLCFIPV
CYP2C9 activ: CYP2C9 (human) activation; recombinant CYP2C9, luciferin-H conversion, luminescence; hits give high values; factor 1 = untreated enzyme, 0 = blocked; activation factor at 5 µM; actives 1.4% (n = 96,000); AID 1024;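 active means activation factor of 2 or more for CYP2C9 at a 5 µM dose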;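 further: 0 = sulfaphenazole-blocked wells and 1 = vehicle-only wells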
CYP2C19 act: activators of human cytochrome P450 2C19; recombinant CYP2C19, luciferin-H EGE luminescence; hits give high values; 0 = fully inhibited enzyme, 1 = untreated enzyme; activation factor at 5 µM; 96,000 tested, under 10 active; AID 1025;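 active means activation factor of at least 2 at 5 µM in the primary screen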;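 further: 0 = wells with 2.5 mM tranylcypromine and 1 = vehicle-only wells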
PostGolgi ctrl: yeast control strain growth, post-Golgi counter-screen; efflux-deficient yeast background strain, growth absorbance A615, 16 h; inhibition, % at 10 µM; actives 5% (n = 98,000)
PostGolgi yeast: growth inhibition of a yeast mutant, post-Golgi transport screen | post-Golgi transport phenotypic cell assay | inhibition, % at 10 µM | actives 0.9% (n = 98,000) | AID 739;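 further: yeast cells grown in 1536-well plates; yeast grown about 18 h at 30C before absorbance read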
CYP2C19 inhib: inhibitors of human CYP2C19. inhibition, % at 5 µM. actives 21% (n = 96,000). CYP2C19 Supersomes, luciferin-H EGE luminescence, 30 min;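 active means CYP2C19 inhibition above a set limit at 5 µM in the primary screen, cut at about 50% in these data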;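 further: plate controls were negative control wells for no effect and 2.5 mM tranylcypromine positive control for full effect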
The depositor's hits bear a star; / = not tested or not shown. Unless noted, no stated cut-off is given here; in the data, active means inhibition above about 30%; inactive means the rest.

SMILES | CYP2C9 inh | CYP2C9 activ | CYP2C19 act | PostGolgi ctrl | PostGolgi yeast | CYP2C19 inhib
Cc1ccc(NC(=O)C2C3C=CC4(CN(Cc5cccnc5)C(=O)C24)O3)cc1F (centres undefined) | 4 | 1 | 0.4 | 19 | -5 | 58*
Cc1cc(C)c(NC(=O)CS(=O)CC(=O)NC2CCCc3ccccc32)c(C)c1 (centres undefined) | -19 | 1.2 | 1 | 2 | -1 | -4
CC(C)CC(=O)N1CCN(C(=O)CCC2CCCC2)CC1 | 8 | 0.9 | 0.8 | 9 | 9 | 20
Cc1nc(C)c(NC(=O)N2CCc3ccccc32)cc1NC(=O)N1CCc2ccccc21 | 77* | 0.2 | 0.5 | -2 | -1 | 52*
COC(=O)Cn1ncn2c(cc3oc(C)cc32)c1=O | 27 | 0.7 | 1.1 | -3 | -8 | -14
CCSc1nnc(NC(=O)c2ccco2)s1 | 29 | 0.7 | 1 | 4 | -3 | 4
CC(OC1=CC(=O)CCC1)C(=O)c1ccccc1 (centres undefined) | 2 | 1 | 0.9 | 1 | 0 | 6
O=C(NCCN1CCOCC1)Nc1ccc(Cl)cc1 | 4 | 1 | 0.9 | 4 | -2 | 9
Cc1ccc(/C=N/N2C(=S)SC(C)(C)C2N(O)C(=O)Nc2ccc([N+](=O)[O-])cc2)cc1 (centres undefined) | 30 | 0.7 | 0.8 | 9 | 1 | 23
CN(C)Cc1nc2c([nH]1)c(=O)n(C)c(=O)n2C | 6 | 0.9 | 0.5 | 3 | 3 | 51*
CC(O)c1nc2ccccc2n1C/C=C/c1ccccc1 (centres undefined) | 55* | 0.5 | 0 | 12 | -3 | 98*
Cc1ccc(Cl)cc1N1CCN(S(=O)(=O)c2ccc3c(c2)OCCO3)CC1 | 80* | 0.2 | 0.5 | 19 | 2 | 46
CCOC(=O)c1ccc(Nc2cc(C)nc(-c3ccccc3O)n2)cc1 | 57* | 0.4 | 0.6 | 17 | -1 | 36
CCOc1ccc(S(=O)(=O)N2CCN(c3ccccc3OC)CC2)c2cccnc12 | 58* | 0.4 | 0.5 | 30 | -5 | 49
O=C(CSc1nnc(-c2ccccc2)o1)n1c2c(c3ccccc31)CCCC2 | -19 | 1.2 | 0.8 | 3 | 0 | 21
CC1=NN(C(=O)Cc2ccc([N+](=O)[O-])cc2)C(O)(c2ccccc2)C1 (centres undefined) | 33 | 0.7 | 0.4 | 4 | -3 | 59*
CC1CCN(C(=O)CSCc2ccc(Cl)cc2)CC1 | -7 | 1.1 | 0.8 | 4 | -11 | 20
O=C(NCC(c1cccs1)N1CCOCC1)c1cc2ccccc2o1 (centres undefined) | 74* | 0.3 | 0.3 | 0 | -4 | 75*
Cc1ccc(NC(=S)N2CCC(c3nc4ccccc4s3)CC2)cc1C | 9 | 0.9 | 1 | 4 | 14 | 0
CCN(C(=O)CN1CCN(C)CC1)c1cccc2ccccc12 | -6 | 1.1 | 1.1 | 9 | 4 | -14
c1ccc(Nc2ncnc3c2oc2ccccc23)cc1 | -2 | 1 | 0.7 | 10 | -1 | 29
CCc1nnc(NC(=O)[C@@H](NC(=O)c2cccc(S(=O)(=O)N3CCOCC3)c2)C(C)C)s1 | 8 | 0.9 | 0.9 | -4 | -2 | 10
O=C(NCc1ccccc1)C1C2C=CC3(CN(Cc4cccnc4)C(=O)C13)O2 (centres undefined) | -4 | 1 | 0.9 | 4 | 6 | 6
O=S(=O)(NCCc1ccccc1)c1cccc2nsnc12 | 59* | 0.4 | 0 | 1 | -10 | 99*
COc1ccc(O)c(C(=O)CC(=O)c2ccc(F)cc2)c1 | 9 | 0.9 | 0.7 | 35* | 33* | 26
CCOC(=O)c1ccc(N2CC(O)=C(c3nc4ccccc4c(=O)[nH]3)C2=N)cc1 | -42 | 1.4 | 0.6 | 1 | -5 | 41
O=C(Nc1ccc2c(c1)CCC2)c1cnccn1 | -10 | 1.1 | 0.3 | -7 | 3 | 68*
Cc1cc(C(=O)NCc2ccco2)cs1 | 48 | 0.5 | 0.5 | 12 | 4 | 49
CCN(CCCn1c(SCC#N)nc2ccccc2c1=O)c1ccccc1 | 93* | 0.1 | 0.2 | 30 | -16 | 77*

Screens: PubChem BioAssay, several laboratories
